Test results published in PubChem BioAssay (EPA / NIEHS).
Inconclusive results are not listed. Active and inactive are the calls of the source. Rule for the calls, unless noted: active = hit-call score of the fitted dose curve at least 0.9, where 1 is the maximum; inconclusive = response in the unintended direction; inactive = score below 0.9.

Key:
[1] = ATG_TAL_CIS: Attagene CIS-FACTORIAL HepG2 Assay for human TAL Basal Promoter (AID 2282966; active = hit-call score of the fitted dose curve at least 0.9, where 1 is the maximum; inactive = score below 0.9;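 note: background control endpoint measuring basal TAL promoter reporter mRNA not a specific factor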); conditions: HepG2 Attagene cis-factorial TAL promoter reporter; actives raise or lower the signal
In short: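 Fluorescence of labelled reporter cDNA fragments, resolved by capillary electrophoresis, gave the readout. Human HepG2 liver cells carried transiently transfected cis-element reporter units and were treated for 24 hours; activity was fitted bidirectionally against DMSO.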

[2] = ATG_TGFb_CIS: Attagene CIS-FACTORIAL HepG2 Assay for human Transforming Growth Factor (TGF) (AID 2282967; active = hit-call score of the fitted dose curve at least 0.9, where 1 is the maximum; inactive = score below 0.9); conditions: HepG2 Attagene CIS TGFb reporter, mRNA transcription; actives raise or lower the signal
In short: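 Transient MRTU transfection of HepG2 (FuGene 6). Dose 24 h. TriZol RNA, oligo(dT) RT, PCR, 6-FAM primer extension, HpaI cut, CE. Bidirectional fit, DMSO = baseline.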

[3] = ATG_VDRE_CIS: Attagene CIS-FACTORIAL HepG2 Assay for human Vitamin D Receptor Element (VDRE) (AID 2282968; active = hit-call score of the fitted dose curve at least 0.9, where 1 is the maximum; inactive = score below 0.9); conditions: HepG2 VDRE cis-reporter transcription, actives raise or lower the signal
In short: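 RT-PCR/CE readout of reporter mRNA; HepG2, transient transfection, 24 h dosing; DMSO baseline; bidirectional analysis.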

[4] = molecular target: X-box-binding protein 1 (Homo sapiens) (UniProt P17861); test: ATG_Xbp1_CIS: Attagene CIS-FACTORIAL HepG2 Assay for human X-box Binding Protein 1 (XBP1) (AID 2282972; active = hit-call score of the fitted dose curve at least 0.9, where 1 is the maximum; inactive = score below 0.9); conditions: HepG2 XBP1 cis-element reporter, Attagene multiplex; actives raise or lower the signal
In short: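 HepG2 cells transiently transfected with multiple cis-element reporter units report endogenous TF activity; 24 h exposure, then reporter mRNA measured by RT-PCR, 6-FAM labelling, HpaI digestion and capillary electrophoresis. Bidirectional fitting versus DMSO.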

[5] = ATG_GAL4_TRANS: Attagene TRANS-FACTORIAL HepG2 Assay for GAL4 (Internal Marker) (AID 2282976); conditions: HepG2 Attagene TRANS GAL4 internal marker reporter
In short: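 First, HepG2 cells were transfected with reporter units under GAL4-UAS control. Next, they were treated with chemical for 24 h. Finally, RNA was reverse-transcribed, PCR-amplified, FAM-labelled and resolved by capillary electrophoresis, with induction scored against DMSO.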

[6] = molecular target: Oxysterols receptor LXR-beta (Homo sapiens) (UniProt P55055); test: ATG_LXRb_TRANS: Attagene TRANS-FACTORIAL HepG2 Assay for human Liver X Receptor beta (LXRb) (AID 2282981); conditions: HepG2 Attagene TRANS GAL4-LXRb reporter, mRNA
In short: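 In this TRANS format, exogenous chimeric NR-Gal4 protein activity, not endogenous factors, drives reporter expression in transfected human HepG2 cells. Exposure lasted 24 h; reporter mRNA was read by fluorescent capillary electrophoresis.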

[7] = molecular target: Hepatocyte nuclear factor 4-alpha (Homo sapiens) (UniProt P41235); test: ATG_HNF4a_TRANS: Attagene TRANS-FACTORIAL HepG2 Assay for human Hepatocyte Nuclear Factor 4 alpha (HNF4a) (AID 2282982); conditions: HepG2 HNF4a transactivation reporter, mRNA readout
In short: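 Cells used were human HepG2, transiently carrying GAL4-UAS reporter units read out against exogenous NR-GAL4 chimeras. Reporter transcript levels after 24 h dosing were quantified by fluorescent RT-PCR and capillary electrophoresis.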

[8] = ATG_M_06_TRANS: Attagene TRANS-FACTORIAL HepG2 Assay for M06 Transcription Factor (Internal Marker) (AID 2282983); conditions: HepG2 Attagene TRANS M06 internal marker reporter
In short: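 Transfect HepG2 with MRTUs → dose compounds 24 h → isolate RNA, oligo(dT) RT → PCR with reporter primers → 6-FAM primer extension → HpaI digest → CE fragment analysis. Positive direction vs DMSO.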

[9] = ATG_M_32_TRANS: Attagene TRANS-FACTORIAL HepG2 Assay for M32 Transcription Factor (Internal Marker) (AID 2282984); conditions: HepG2 Attagene TRANS M32 internal marker reporter;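 note: transcript level of a background control reporter unit measured by RT-PCR and capillary electrophoresis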
In short: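 Human hepatoma HepG2, transient MRTU transfection, 24 h treatment. RNA → RT-PCR → fluorescent primer extension → HpaI digest (2 h, 37 C) → CE. Positive-direction fit vs DMSO.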

[10] = molecular target: Nuclear receptor subfamily 4 group A member 2 (Homo sapiens) (UniProt P43354); test: ATG_NURR1_TRANS: Attagene TRANS-FACTORIAL HepG2 Assay for human Nuclear Receptor Related Protein 1 (NURR1) (AID 2282985); conditions: HepG2 Attagene TRANS reporter, mRNA readout
In short: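 After 24 h chemical dosing, total RNA from transiently transfected HepG2 cells was reverse-transcribed and reporter cDNA PCR-amplified, FAM-labelled and analysed by capillary electrophoresis. Activity fitted in positive direction, DMSO as negative control.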

[11] = molecular target: Transcriptional activator Myb (Homo sapiens) (UniProt P10242); test: ATG_Myb_CIS: Attagene CIS-FACTORIAL HepG2 Assay for human Myeloblastosis (Myb) Proto-Oncogene Transcription Factor (AID 2282986; active = hit-call score of the fitted dose curve at least 0.9, where 1 is the maximum; inactive = score below 0.9); conditions: HepG2 Attagene CIS-FACTORIAL Myb reporter transcription; actives raise or lower the signal
In short: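 Using HepG2 liver cells bearing transiently transfected cis-promoter reporter constructs, the assay measures induction or loss of reporter mRNA after 24 hours of dosing. Detection used fluorescently labeled RT-PCR products separated by capillary electrophoresis.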

[12] = molecular target: Nuclear respiratory factor 1 (Homo sapiens) (UniProt Q16656); test: ATG_NRF1_CIS: Attagene CIS-FACTORIAL HepG2 Assay for human Nuclear Respiratory Factor 1 (NRF1) Orphan Gene (AID 2282987; active = hit-call score of the fitted dose curve at least 0.9, where 1 is the maximum; inactive = score below 0.9); conditions: HepG2 NRF1 cis-element reporter, Attagene multiplex; actives raise or lower the signal
In short: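 Reporter mRNA induction or loss in HepG2 cells after 24 h dosing; cis-regulated reporter constructs report endogenous transcription-factor activity. Quantified by RT-PCR/capillary electrophoresis fluorescence, DMSO-referenced.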

[13] = molecular target: Estrogen-related receptor gamma (Homo sapiens) (UniProt P62508); test: ATG_ERRg_TRANS: Attagene TRANS-FACTORIAL HepG2 Assay for human Estrogen-Related Receptor gamma (ERRg) (AID 2282977); conditions: HepG2 Attagene TRANS reporter, ERRg transactivation;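 note: hits increase reporter signal over DMSO so potencies reflect activators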
In short: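 HepG2 cells transiently transfected with multiplexed GAL4-UAS reporter units driven by chimeric NR-Gal4 proteins; 24 h exposure. Reporter mRNA quantified by RT-PCR, fluorescent labelling, HpaI digestion and capillary electrophoresis; gain of signal vs DMSO.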

[14] = molecular target: Glucocorticoid receptor (Homo sapiens) (UniProt P04150); test: ATG_GR_TRANS: Attagene TRANS-FACTORIAL HepG2 Assay for human Glucocorticoid Receptor (GR) (AID 2282978); conditions: HepG2 Attagene TRANS GR reporter, mRNA transcription;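 note: activators score as hits since higher reporter transcript over DMSO is fitted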
In short: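 Transiently transfected HepG2 cells express chimeric NR-GAL4 proteins acting on GAL4-UAS reporter units. Compounds are applied for 24 h. mRNA induction over DMSO is measured by capillary electrophoresis.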

[15] = molecular target: Bile acid receptor (Homo sapiens) (UniProt Q96RI1); test: ATG_FXR_TRANS: Attagene TRANS-FACTORIAL HepG2 Assay for Farnesoid X Receptor (FXR) (AID 2282979); conditions: HepG2 Attagene TRANS FXR-GAL4 reporter transcription;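 note: hits raise reporter mRNA above DMSO so AC50 marks FXR activation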
In short: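 Transient transfection of HepG2 with multiplexed GAL4-UAS reporter units; exogenous FXR-GAL4 chimera. Dose 24 h → TriZol RNA → oligo(dT) RT → PCR, 6-FAM primer extension, HpaI cut → CE. Gain vs DMSO.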

[16] = molecular target: Nuclear receptor subfamily 1 group I member 3 (Homo sapiens) (UniProt Q14994); test: ATG_CAR_TRANS: Attagene TRANS-FACTORIAL HepG2 Assay for human Constitutive Androstane Receptor (CAR) (AID 2282969); conditions: HepG2 Attagene TRANS-FACTORIAL CAR reporter;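 note: activators raise reporter mRNA above DMSO so AC50 marks induction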
In short: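 HepG2 cells transiently transfected with multiplexed GAL4-UAS reporter units expressing chimeric NR-Gal4 proteins; compound exposure 24 h. Reporter mRNA measured by RT-PCR, 6-FAM labelling, HpaI digestion and capillary electrophoresis; gain-of-signal fitted against DMSO baseline.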

[17] = molecular target: Steroid hormone receptor ERR1 (Homo sapiens) (UniProt P11474); test: ATG_ERRa_TRANS: Attagene TRANS-FACTORIAL HepG2 Assay for human Estrogen-Related Receptor alpha (ERRa) (AID 2282971); conditions: HepG2 Attagene TRANS reporter, ERRa transactivation
In short: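 Reporter transcript induction was quantified by RT-PCR and capillary electrophoresis of FAM-labelled, HpaI-cut products after 24 h treatment of HepG2 cells carrying transiently transfected GAL4-UAS reporter units and an exogenous ERRa-Gal4 fusion; activity scored as increase over DMSO.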

[18] = molecular target: Oxysterols receptor LXR-alpha (Homo sapiens) (UniProt Q13133); test: ATG_LXRa_TRANS: Attagene TRANS-FACTORIAL HepG2 Assay for human Liver X Receptor alpha (LXRa) (AID 2282980); conditions: HepG2 Attagene TRANS reporter, LXRa transactivation
In short: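 Transfect HepG2 with GAL4-UAS multiplex reporter constructs (TRANS format, chimeric receptor-GAL4); treat 24 h; extract RNA, reverse-transcribe, PCR-amplify, FAM-label, HpaI-digest; resolve fragments by capillary electrophoresis. Upward response vs DMSO.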

[19] = ATG_M_19_TRANS: Attagene TRANS-FACTORIAL HepG2 Assay for M19 Transcription Factor (Internal Marker) (AID 2282974); conditions: HepG2 Attagene TRANS-FACTORIAL M19 internal marker reporter
In short: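 Multiplexed TRANS format: HepG2 liver cells bearing transient GAL4-UAS reporter units, chemical treatment 24 h, reporter transcripts quantified by RT-PCR plus capillary electrophoresis. DMSO defines baseline.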

[20] = molecular target: Estrogen receptor (Homo sapiens) (UniProt P03372); test: ATG_ERa_TRANS: Attagene TRANS-FACTORIAL HepG2 Assay for human Estrogen Receptor alpha (ERa) (AID 2282970); conditions: HepG2 Attagene TRANS ERa GAL4 reporter, mRNA
In short: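 Human liver HepG2, transient transfection of multiple GAL4-UAS reporter units; TRANS format (exogenous NR-Gal4 chimera). 24 h dosing. Readout: reporter mRNA, RT-PCR, 6-FAM primer extension, HpaI digest, capillary electrophoresis. Positive direction vs DMSO.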

Oxysterols receptor LXR-beta (Homo sapiens), sequence (P55055 whole entry, looked up, the tested form may be a part): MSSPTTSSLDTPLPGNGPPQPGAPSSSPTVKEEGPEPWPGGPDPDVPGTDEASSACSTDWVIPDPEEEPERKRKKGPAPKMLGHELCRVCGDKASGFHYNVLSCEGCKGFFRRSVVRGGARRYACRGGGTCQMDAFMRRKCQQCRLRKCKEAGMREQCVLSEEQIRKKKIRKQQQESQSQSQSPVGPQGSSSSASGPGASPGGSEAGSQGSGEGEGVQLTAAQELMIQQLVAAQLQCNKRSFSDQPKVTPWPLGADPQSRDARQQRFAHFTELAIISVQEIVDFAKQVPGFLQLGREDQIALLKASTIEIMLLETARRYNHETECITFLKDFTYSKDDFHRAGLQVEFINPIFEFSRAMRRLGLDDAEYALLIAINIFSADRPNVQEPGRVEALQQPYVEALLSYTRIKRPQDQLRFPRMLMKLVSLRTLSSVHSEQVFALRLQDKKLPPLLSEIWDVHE
Glucocorticoid receptor (Homo sapiens), sequence (P04150 whole entry, looked up, the tested form may be a part): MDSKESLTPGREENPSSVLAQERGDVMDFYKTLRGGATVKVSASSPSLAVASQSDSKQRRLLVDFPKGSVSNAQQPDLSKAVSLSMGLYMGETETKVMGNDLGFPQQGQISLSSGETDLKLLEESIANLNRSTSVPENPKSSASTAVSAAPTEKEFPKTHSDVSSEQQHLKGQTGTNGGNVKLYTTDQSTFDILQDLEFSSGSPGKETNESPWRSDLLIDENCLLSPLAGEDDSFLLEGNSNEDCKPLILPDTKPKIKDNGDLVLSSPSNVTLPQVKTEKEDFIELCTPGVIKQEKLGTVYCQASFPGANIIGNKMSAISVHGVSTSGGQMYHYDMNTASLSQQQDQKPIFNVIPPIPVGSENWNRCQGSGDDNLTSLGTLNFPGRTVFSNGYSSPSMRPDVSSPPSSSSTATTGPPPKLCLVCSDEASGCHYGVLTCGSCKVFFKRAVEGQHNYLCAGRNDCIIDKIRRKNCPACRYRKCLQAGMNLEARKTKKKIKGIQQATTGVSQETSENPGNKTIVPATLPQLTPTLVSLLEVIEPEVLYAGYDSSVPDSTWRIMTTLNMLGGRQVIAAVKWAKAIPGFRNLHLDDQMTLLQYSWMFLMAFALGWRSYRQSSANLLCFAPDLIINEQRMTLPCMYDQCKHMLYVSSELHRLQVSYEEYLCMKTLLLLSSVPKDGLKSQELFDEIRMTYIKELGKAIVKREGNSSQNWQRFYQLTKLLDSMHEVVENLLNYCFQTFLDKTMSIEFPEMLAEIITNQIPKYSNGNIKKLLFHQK
Transcriptional activator Myb (Homo sapiens), sequence (P10242 whole entry, looked up): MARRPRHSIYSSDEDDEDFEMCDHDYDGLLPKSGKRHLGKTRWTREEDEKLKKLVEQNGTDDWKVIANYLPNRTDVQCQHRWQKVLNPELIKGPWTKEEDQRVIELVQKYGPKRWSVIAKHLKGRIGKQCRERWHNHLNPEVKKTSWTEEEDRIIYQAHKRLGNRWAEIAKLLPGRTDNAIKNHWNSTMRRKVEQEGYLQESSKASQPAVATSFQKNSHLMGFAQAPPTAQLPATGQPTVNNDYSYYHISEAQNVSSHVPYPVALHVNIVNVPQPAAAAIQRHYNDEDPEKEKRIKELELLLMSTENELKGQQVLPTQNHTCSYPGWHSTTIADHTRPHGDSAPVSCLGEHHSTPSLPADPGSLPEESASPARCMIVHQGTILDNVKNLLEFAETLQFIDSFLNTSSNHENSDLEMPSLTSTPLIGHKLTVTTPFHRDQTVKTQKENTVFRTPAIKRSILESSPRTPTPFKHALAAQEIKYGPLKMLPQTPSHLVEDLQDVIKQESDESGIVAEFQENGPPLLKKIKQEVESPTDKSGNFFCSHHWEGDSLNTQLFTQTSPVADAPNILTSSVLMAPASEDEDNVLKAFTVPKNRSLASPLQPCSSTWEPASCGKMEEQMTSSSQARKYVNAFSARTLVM
Nuclear respiratory factor 1 (Homo sapiens), sequence (Q16656 whole entry, looked up): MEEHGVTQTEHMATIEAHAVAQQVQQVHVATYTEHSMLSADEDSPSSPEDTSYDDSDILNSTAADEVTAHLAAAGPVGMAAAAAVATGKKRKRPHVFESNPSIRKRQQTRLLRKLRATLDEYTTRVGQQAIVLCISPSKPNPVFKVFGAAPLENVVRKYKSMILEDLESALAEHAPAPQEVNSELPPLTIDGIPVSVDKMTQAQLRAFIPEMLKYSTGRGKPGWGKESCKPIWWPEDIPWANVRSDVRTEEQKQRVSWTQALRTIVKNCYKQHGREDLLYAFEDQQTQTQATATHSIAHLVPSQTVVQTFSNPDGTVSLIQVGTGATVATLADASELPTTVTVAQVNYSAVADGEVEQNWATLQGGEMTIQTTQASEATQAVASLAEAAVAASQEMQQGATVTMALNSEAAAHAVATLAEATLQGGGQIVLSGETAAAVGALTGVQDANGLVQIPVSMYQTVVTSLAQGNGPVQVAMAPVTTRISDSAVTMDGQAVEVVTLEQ
Nuclear receptor subfamily 4 group A member 2 (Homo sapiens), sequence (P43354 whole entry, looked up): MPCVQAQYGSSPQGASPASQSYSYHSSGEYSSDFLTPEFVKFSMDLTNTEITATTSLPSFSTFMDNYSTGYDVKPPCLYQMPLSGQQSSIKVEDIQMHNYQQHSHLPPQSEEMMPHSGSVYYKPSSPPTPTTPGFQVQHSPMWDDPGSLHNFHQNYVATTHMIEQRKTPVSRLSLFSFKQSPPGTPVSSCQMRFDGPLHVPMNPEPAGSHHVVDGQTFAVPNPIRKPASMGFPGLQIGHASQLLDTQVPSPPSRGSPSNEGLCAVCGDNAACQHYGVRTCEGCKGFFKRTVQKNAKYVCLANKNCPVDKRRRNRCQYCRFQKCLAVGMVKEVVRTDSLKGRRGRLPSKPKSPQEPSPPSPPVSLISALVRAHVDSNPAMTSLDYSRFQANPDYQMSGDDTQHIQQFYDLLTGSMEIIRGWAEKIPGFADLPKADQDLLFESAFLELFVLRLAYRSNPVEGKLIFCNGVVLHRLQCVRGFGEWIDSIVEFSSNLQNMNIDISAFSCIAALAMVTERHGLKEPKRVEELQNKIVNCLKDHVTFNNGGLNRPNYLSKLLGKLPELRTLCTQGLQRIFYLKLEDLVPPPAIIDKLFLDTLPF
X-box-binding protein 1 (Homo sapiens), sequence (P17861 whole entry, looked up): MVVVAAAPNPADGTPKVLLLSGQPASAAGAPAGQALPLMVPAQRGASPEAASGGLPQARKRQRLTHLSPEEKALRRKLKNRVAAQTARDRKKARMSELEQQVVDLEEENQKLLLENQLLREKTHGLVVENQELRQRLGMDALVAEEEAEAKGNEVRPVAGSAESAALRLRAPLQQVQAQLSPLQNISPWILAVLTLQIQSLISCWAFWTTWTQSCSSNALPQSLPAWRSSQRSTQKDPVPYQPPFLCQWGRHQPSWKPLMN
Hepatocyte nuclear factor 4-alpha (Homo sapiens), sequence (P41235 whole entry, looked up, the tested form may be a part): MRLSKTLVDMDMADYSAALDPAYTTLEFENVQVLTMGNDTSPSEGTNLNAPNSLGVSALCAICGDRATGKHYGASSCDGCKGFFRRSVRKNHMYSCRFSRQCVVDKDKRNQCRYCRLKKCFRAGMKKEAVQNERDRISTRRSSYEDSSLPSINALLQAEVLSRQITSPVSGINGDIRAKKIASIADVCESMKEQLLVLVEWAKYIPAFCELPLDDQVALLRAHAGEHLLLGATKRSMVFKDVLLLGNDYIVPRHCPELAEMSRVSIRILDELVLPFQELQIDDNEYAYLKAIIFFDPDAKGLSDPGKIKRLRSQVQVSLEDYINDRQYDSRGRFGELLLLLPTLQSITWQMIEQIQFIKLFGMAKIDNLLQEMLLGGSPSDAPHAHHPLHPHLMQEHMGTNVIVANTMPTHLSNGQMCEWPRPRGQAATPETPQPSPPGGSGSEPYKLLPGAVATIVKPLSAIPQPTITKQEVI
Nuclear receptor subfamily 1 group I member 3 (Homo sapiens), sequence (Q14994 whole entry, looked up, the tested form may be a part): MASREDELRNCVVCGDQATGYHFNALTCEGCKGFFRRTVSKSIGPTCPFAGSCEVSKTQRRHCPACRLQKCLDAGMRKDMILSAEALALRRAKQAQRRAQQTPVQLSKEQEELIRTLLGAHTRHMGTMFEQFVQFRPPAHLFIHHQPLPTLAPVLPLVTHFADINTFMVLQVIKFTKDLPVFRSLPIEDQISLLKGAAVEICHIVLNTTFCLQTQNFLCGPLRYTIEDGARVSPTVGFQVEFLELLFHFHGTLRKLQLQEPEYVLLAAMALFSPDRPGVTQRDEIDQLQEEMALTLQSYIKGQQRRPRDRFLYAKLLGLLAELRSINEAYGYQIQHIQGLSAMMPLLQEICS
Bile acid receptor (Homo sapiens), sequence (Q96RI1 whole entry, looked up, the tested form may be a part): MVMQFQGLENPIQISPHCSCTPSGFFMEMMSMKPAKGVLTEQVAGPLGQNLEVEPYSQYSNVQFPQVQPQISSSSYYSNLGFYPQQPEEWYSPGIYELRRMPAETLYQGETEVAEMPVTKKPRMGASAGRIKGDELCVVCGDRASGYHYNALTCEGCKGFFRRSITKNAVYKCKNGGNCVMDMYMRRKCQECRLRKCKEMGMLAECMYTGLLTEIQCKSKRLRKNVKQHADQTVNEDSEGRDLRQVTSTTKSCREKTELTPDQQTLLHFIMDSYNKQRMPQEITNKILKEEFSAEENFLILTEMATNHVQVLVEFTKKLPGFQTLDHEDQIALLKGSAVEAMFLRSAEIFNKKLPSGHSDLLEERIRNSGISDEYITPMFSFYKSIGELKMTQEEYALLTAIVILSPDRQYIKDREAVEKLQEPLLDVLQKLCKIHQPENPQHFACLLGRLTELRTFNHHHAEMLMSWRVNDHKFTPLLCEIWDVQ
Oxysterols receptor LXR-alpha (Homo sapiens), sequence (Q13133 whole entry, looked up, the tested form may be a part): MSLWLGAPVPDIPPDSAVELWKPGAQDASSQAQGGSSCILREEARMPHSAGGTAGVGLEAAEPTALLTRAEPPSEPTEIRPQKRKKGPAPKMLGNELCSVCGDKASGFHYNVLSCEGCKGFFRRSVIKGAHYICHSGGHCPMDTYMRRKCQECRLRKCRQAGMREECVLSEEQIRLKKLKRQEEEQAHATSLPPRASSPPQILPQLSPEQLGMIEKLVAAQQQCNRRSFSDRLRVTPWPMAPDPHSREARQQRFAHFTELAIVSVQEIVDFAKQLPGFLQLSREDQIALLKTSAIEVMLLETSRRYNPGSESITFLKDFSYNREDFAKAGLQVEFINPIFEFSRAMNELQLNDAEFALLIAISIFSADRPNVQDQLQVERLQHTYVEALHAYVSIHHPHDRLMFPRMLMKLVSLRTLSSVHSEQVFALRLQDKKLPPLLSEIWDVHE

Row | Structure (SMILES) | outcome [1] | outcome [2] | outcome [3] | outcome [4] | outcome [5] | outcome [6] | outcome [7] | outcome [8] | outcome [9] | outcome [10] | outcome [11] | outcome [12] | outcome [13] | outcome [14] | outcome [15] | outcome [16] | outcome [17] | outcome [18] | outcome [19] | AC50 [20]
1 | Sc1nc(S)nc(S)n1 | inactive | inactive | inactive | inactive | inactive | inactive | inactive | inactive | inactive | inactive | inactive | inactive | – | – | – | – | – | – | – | –
2 | C=C[C@@H](C)CCC=C(C)C | inactive | inactive | inactive | inactive | inactive | inactive | – | inactive | inactive | inactive | inactive | inactive | – | – | – | – | – | – | – | –
3 | OCCN1CCNCC1 | inactive | inactive | inactive | inactive | inactive | inactive | inactive | inactive | – | inactive | inactive | inactive | inactive | inactive | inactive | – | – | – | – | –
4 | Nc1ccc(S(=O)(=O)O)c(N)c1 | inactive | inactive | inactive | inactive | – | inactive | – | inactive | – | inactive | inactive | inactive | – | – | – | – | – | – | – | –
5 | O=[N+]([O-])c1cc(C(F)(F)F)ccc1Cl | inactive | inactive | – | inactive | – | – | inactive | inactive | inactive | – | inactive | – | – | inactive | – | inactive | inactive | – | – | –
6 | Cc1cccc(C)c1[N+](=O)[O-] | inactive | inactive | inactive | inactive | – | inactive | inactive | inactive | inactive | – | inactive | inactive | – | inactive | – | – | – | – | – | –
7 | O=C1CCc2ccccc2O1 | inactive | inactive | inactive | – | inactive | – | inactive | inactive | – | inactive | inactive | inactive | – | – | – | – | – | – | – | –
8 | COc1nc(C)nc(N)n1 | inactive | inactive | inactive | inactive | – | – | inactive | inactive | inactive | inactive | inactive | inactive | – | – | – | – | – | – | – | –
9 | CC(C)=CCC[C@H](C)CC=O | inactive | inactive | inactive | – | inactive | inactive | – | inactive | inactive | inactive | inactive | inactive | – | inactive | inactive | – | – | inactive | – | –
10 | O=C(O)c1ccc(C(=O)O)cc1 | inactive | inactive | inactive | – | inactive | – | inactive | inactive | inactive | inactive | inactive | inactive | – | inactive | – | – | – | – | inactive | –
11 | OCCCCCO | inactive | inactive | – | inactive | inactive | inactive | – | inactive | inactive | – | inactive | inactive | – | – | – | inactive | – | inactive | – | 76.1 µM (active)
